PubChem BioAssay (NCI)
The panel holds about 79,000 compounds, 15% with a hit somewhere; the sample as a whole holds those more often. A number with no mark means an inactive call. Calls of active or inactive are those of the source. Rule as the data show it: active = growth inhibition above about 70%; inactive = the rest.

Assays:
[1] = NCI Yeast Anticancer Drug Screen. Data for the rad50 strain (AID 155);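 also: 0% = growth of vehicle-only cultures of the same strain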; settings: S. cerevisiae rad50 strain growth inhibition; at 50.0 µM; stronger effect = higher value
Procedure, shortened: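 Readout: growth inhibition relative to vehicle-treated cultures. Compound exposure was carried out in a genetically defined yeast strain deficient in DNA damage repair.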

[2] = NCI Yeast Anticancer Drug Screen. Data for the mec2-1 strain (AID 157); settings: S. cerevisiae mec2-1 strain, at 50.0 µM, stronger effect = higher value
Procedure, shortened: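 Each compound was tested on mec2-1 yeast, a strain altered in DNA damage repair or cell cycle control. Growth inhibition is reported relative to vehicle.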

[3] = NCI Yeast Anticancer Drug Screen. Data for the sgs1 mgt1 strain (AID 161);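 also: 0% = growth of cultures given vehicle only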; settings: S. cerevisiae sgs1 mgt1 strain, at 50.0 µM, stronger effect = higher value
Procedure, shortened: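 Read-out: growth inhibition vs vehicle controls. Cells: mutant yeast strain deficient in DNA damage repair.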

[4] = NCI Yeast Anticancer Drug Screen. Data for the cln2 rad14 strain (AID 165);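 also: 0% = growth equal to vehicle treated cultures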; settings: S. cerevisiae cln2 rad14 strain, at 50.0 µM, stronger effect = higher value
Procedure, shortened: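 Test compounds were added to cln2 rad14 yeast cultures; inhibition of growth was then determined by comparison with vehicle treatment.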

[5] = NCI Yeast Anticancer Drug Screen. Data for the bub3 strain (AID 167); settings: S. cerevisiae bub3 mutant strain, at 50.0 µM, stronger effect = higher value
Procedure, shortened: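 Readout: yeast growth inhibition, expressed relative to vehicle-only wells. The test organism is a mutant strain from a panel with lesions in DNA repair or checkpoint genes.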

[6] = NCI Yeast Anticancer Drug Screen. Data for the mlh1 rad18 strain (AID 175); settings: S. cerevisiae mlh1 rad18 strain growth inhibition; at 50.0 µM; stronger effect = higher value
Procedure, shortened: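 Inhibition values reflect reduced growth of mutant yeast versus vehicle-treated controls following compound exposure; the mutations affect DNA damage repair.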

Compound | growth inhibition [1] | growth inhibition [2] | growth inhibition [3] | growth inhibition [4] | growth inhibition [5] | growth inhibition [6]
O=C1c2ccccc2-c2nnc(-c3ccc(Cl)cc3)cc21 | -29.1% | -14.2% | -18.2% | -16.9% | -24.2% | -18.3%
Cc1ccc(-c2ccno2)cc1 | 1.7% | 3.15% | 1.25% | -14.3% | -8.3% | 2.25%
N#CCC(=O)Nc1ccccc1 | 37% | 15.7% | 5.8% | -11.8% | 6.25% | 26.2%
CCO[C@@H]1C2C=CC(C2)[C@H]1[N+](=O)[O-] (some centres not stated) | -11.8% | 12.2% | -5.65% | 15.4% | 3.05% | -5.4%
NC(=S)N/N=C(\CCC(=O)Nc1ccccc1[N+](=O)[O-])CC(=O)c1ccco1 | -1.55% | -1.95% | -19.9% | 27.4% | -19.8% | 6.3%
CCOC(NC(C)=O)C(O)c1ccc(Cl)cc1 (configuration not stated) | 20.1% | 11.2% | 13.1% | -41.5% | -9.9% | 18.2%
CCOC(=O)/C=C/C(=O)OCC | -2.15% | -0.2% | -4.8% | -2.55% | 6.65% | -2.65%
COc1ccc2ccc3ccc(OC)nc3c2n1 | 40% | 40.2% | 36.1% | -7.05% | 30.2% | 16.1%
CC(=O)N/N=C/c1ccc(C)cc1 | 6.6% | -1.3% | -11.1% | -0.9% | -11.8% | 1.75%
NC(=O)CN(CC(N)=O)C(N)=O | -14.6% | -18% | -20.2% | 5.15% | -10.3% | -23.6%
CC1(C)C=C(C(Br)c2cccc(Cl)c2)C(=O)c2ccccc21 (configuration not stated) | 98.3% (active) | 99.6% (active) | 99.8% (active) | 99% (active) | 98.8% (active) | 99.3% (active)
CCCCCCCCCCCCS(=O)(=O)N/N=C(\c1ccccc1Cl)N1CCOCC1 | 48.2% | 33.5% | 45.9% | 48.2% | 55.8% | 51.2%
CC(=O)Cc1ccc(Cl)cc1[N+](=O)[O-] | -14.8% | 5.95% | -8.5% | -24.3% | -9.7% | 1.9%
O=S1c2ccc(Cl)cc2CC(SSC2Cc3cc(Cl)ccc3S(=O)c3ccccc32)c2ccccc21 (configuration not stated) | 18.5% | -35.6% | -7.65% | 6.15% | 10.5% | -9%
CC(C)CCCC(C)C1CCC2(C)C3CCC(C(C)O)C(C)(CCCO)C3CCC12C (configuration not stated) | 47.8% | 27.4% | 61.4% | 38.1% | 23.8% | 55.9%
C=CS(=O)(=O)c1ccc(NC(=O)Nc2ccc(Cl)cc2)cc1 | -0.55% | 1.7% | -8.8% | 12.8% | 1.25% | 5.85%
CCCCCCCCCCCCCCCC[N+](C)(C)CCN | 98.9% (active) | 50.8% | 58.4% | 73.4% (active) | 49.2% | 59.7%
COc1ccc(CCN=C(c2ccccc2)c2ccccc2)cc1OC | 22.4% | 10.2% | 8.75% | -27.4% | 10.3% | 12.7%
CC(C)=CCC(C)c1ccccn1 (configuration not stated) | -2.45% | 5.5% | 10.3% | -12.8% | 10.9% | -4.2%
N#CC1(CCCI)CCCC1 | 9.3% | 7.05% | 7.95% | -7.45% | -2.3% | 6.1%
CC(C)=CCc1c(C)c(O)c(C)c(C)c1O | 7.15% | 1.25% | 9.6% | -71.9% | -11.4% | 8.05%

Compound | growth inhibition [1] | growth inhibition [2] | growth inhibition [3] | growth inhibition [4] | growth inhibition [5] | growth inhibition [6]
CC(C)(O)C12CC3CC(CC(C3)C1)C2 | 18.4% | -6.15% | 8.35% | -38.2% | 5.25% | 0.2%
O=C1c2ccccc2C(=O)N1CCc1ncc(-c2ccccc2)[nH]1 | -16.4% | 7.85% | -16.1% | 12.4% | 1.1% | 1.9%
O=c1[nH]c(=O)n(C2CC(O)C(CO)O2)cc1C#Cc1ccc(F)cc1 (configuration not stated) | -3.45% | 19.2% | -15.2% | -5.6% | 3.85% | -8.95%
CN(/N=C\c1ccc([N+](=O)[O-])cc1)C(=O)c1ccccc1 | -6.85% | -4.15% | 14.6% | -33.6% | 19.4% | -7.35%
O=C(NNC(=S)NCc1ccccc1)C12CC3CC(CC(C3)C1)C2 | -35.6% | -10.3% | -4.2% | 2.55% | 15.5% | -5.9%
Brc1ccc(CN(Cc2ccccc2)Cc2ccccc2)cc1 | -13.3% | -8.3% | 1.55% | -10.4% | 10.7% | 4.75%
C=Cn1c([N+](=O)[O-])cnc1/C=C/c1ccc(C(=O)OCCN2CCOCC2)cc1 | 68.8% | 16.4% | 78.3% (active) | 34.9% | -10.2% | 53%
Cc1nc2nncn2c(=O)[nH]1 | 9.35% | -0.4% | 31.8% | 15.4% | 6.1% | 17.9%
COc1ccc(C(C)c2cc3c(cc2OC)OCO3)cc1 (configuration not stated) | 9.25% | -32.6% | 15.2% | 3.35% | 3% | 10.9%
O=C(O)CCC1COc2ccccc2O1 (configuration not stated) | -12.2% | -8.35% | 0.8% | -9.5% | -14% | -9.35%
CCOC(=O)c1cc2c(nc1N)C(=O)CCCC2 | -34.5% | -59.1% | -48.3% | -23.9% | -24.6% | -31.6%
CC(=O)c1cccc2c(C(C)=O)cccc12 | 5.45% | -5.2% | 14.8% | -20.1% | 3.4% | -15.1%
CNc1cc2oc(=O)cc(C)c2cc1C | 19.8% | -12.5% | 6.8% | 3.6% | 14.2% | 10.4%
O=C1CC[C@@H](C(=O)Nc2cccc3ccccc23)N1 | -7.15% | 8.45% | 8.5% | -24.4% | 10.6% | 21.2%
COc1ccc(/C=C2/CSC/C(=C/c3ccc(OC)c(OC)c3)C2=O)cc1OC | -16.2% | 11.7% | 6.8% | -40.8% | 10.2% | -1.35%
COC(=O)CCc1onc(Br)c1CCl | 17.8% | 9.05% | -7.55% | 0.35% | 9.95% | 9.5%
CCOC(=S)SCCSC | 11.7% | 6.3% | -1.45% | 4.35% | -3.6% | 11.6%
Cc1cccc(NC(=O)/C=C/c2ccc(N(CCC#N)CCC#N)cc2C)c1 | 9.15% | 7.25% | -6% | 6.6% | 40.4% | 19.9%
N#CC(C(=O)C(N)=O)c1nc2ccccc2s1 (configuration not stated) | 20.2% | 9.45% | 19.4% | 5.8% | -9.5% | 2.25%
O=C1CCCCC1C(O)(C(F)(F)F)C(F)(F)Cl (configuration not stated) | -20.4% | -28.9% | -36.7% | -13.7% | -30.2% | -20.1%
CCCC(O)CO (configuration not stated) | 5.55% | 1.9% | 0.15% | -0.6% | -0.5% | 40.2%
